Data reported in PubChem BioAssay (NCI).
This is part of a sample that, as a whole, favours compounds with a hit. Of some 83,000 tested, about 20% had one in any assay.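 Plates (96-well) were seeded with cells, treated with compound at one concentration, and incubated for 48 hours before percent growth was determined.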 The source made the active and inactive calls. The calls were made as follows: active = growth percent below 10; inactive = the rest.

Assays:
Experiment in all cases: NCI-60 one-dose screen, 48 h (100 = growth as untreated, 0 = no growth, -100 = all killed)
Conditions in all cases: 10 µM unless noted
T-47D breast = test system: T-47D breast
BT-549 breast = test system: BT-549 breast
MDA-MB-435 melanoma = test system: MDA-MB-435 melanoma
SW-620 colon = test system: SW-620 colon
MCF7 breast = test system: MCF7 breast
HCT-116 colon = test system: HCT-116 colon
HCC-2998 colon = test system: HCC-2998 colon
KM12 colon = test system: KM12 colon

Measured: growth

CCN(CCNc1ccc(C)c2sc3cc(Cl)ccc3c(=O)c12)CC(C)O (configuration not stated)
active: MDA-MB-435 melanoma 6% | HCT-116 colon 9.99% | HCC-2998 colon 5.33%
inactive: T-47D breast 31.7% | BT-549 breast 110% | SW-620 colon 11.9% | MCF7 breast 36.7% | KM12 colon 39.2%

CC1=CC[C@@H]2C(C)(C)C(=O)CC[C@@]2(C)[C@@H]1COc1ccc2ccc(=O)oc2c1
active: T-47D breast 6.17%
inactive: BT-549 breast 55.9% | MDA-MB-435 melanoma 80.5% | SW-620 colon 101% | MCF7 breast 87.8% | HCT-116 colon 79.5% | HCC-2998 colon 83.6% | KM12 colon 63%

O=S(=O)(/N=c1/n(-c2ccccc2)nc2n1CCN2C1=NCCN1)c1ccc(-c2ccccc2)cc1
inactive: T-47D breast 94% | BT-549 breast 97.9% | MDA-MB-435 melanoma 94.4% | SW-620 colon 98.3% | MCF7 breast 97.8% | HCT-116 colon 95.6% | HCC-2998 colon 101% | KM12 colon 103%

COc1c(C(C)=O)c(OCCCCOc2c(C(C)=O)c(OC)c3ccoc3c2OC)c(OC)c2occc12
inactive: T-47D breast 23% | BT-549 breast 98.8% | MDA-MB-435 melanoma 57.9% | SW-620 colon 93.4% | MCF7 breast 64.4% | HCT-116 colon 78% | HCC-2998 colon 76.7% | KM12 colon 50.4%

CC(C)CSc1ncnc2nc[nH]c12
inactive: T-47D breast 85.7% | BT-549 breast 104% | MDA-MB-435 melanoma 104% | SW-620 colon 104% | MCF7 breast 97.1% | HCT-116 colon 109% | HCC-2998 colon 101% | KM12 colon 106%

CCc1cccc(Cl)c1
inactive: T-47D breast 107% | BT-549 breast 92% | MDA-MB-435 melanoma 107% | SW-620 colon 111% | MCF7 breast 99.4% | HCT-116 colon 104% | HCC-2998 colon 106% | KM12 colon 101%

CCN1c2ccccc2C(Cl)(c2ccc(N(C)C)cc2)c2ccccc21
inactive: T-47D breast 54.9% | BT-549 breast 62.1% | MDA-MB-435 melanoma 23.3% | SW-620 colon 12.2% | MCF7 breast 76.2% | HCT-116 colon 17.5% | HCC-2998 colon 78% | KM12 colon 21.9%

N#CC1C(=O)NC(c2ccccc2[N+](=O)[O-])c2sc3c(F)cccc3c21 (configuration not stated)
inactive: BT-549 breast 89.2% | MDA-MB-435 melanoma 102% | SW-620 colon 21.9% | MCF7 breast 23.4% | HCT-116 colon 11% | HCC-2998 colon 93.8% | KM12 colon 91.4%
active: T-47D breast 2.51%

NC(=O)c1c(NC(=O)COC(=O)Cc2ccccc2F)sc2c1CCC2
inactive: T-47D breast 88.8% | BT-549 breast 106% | MDA-MB-435 melanoma 105% | SW-620 colon 97.4% | MCF7 breast 88.8% | HCT-116 colon 114% | HCC-2998 colon 114% | KM12 colon 105%

CC(C)=CCC[C@](C)(O)[C@H]1CC[C@]2(C)[C@@H]1CC[C@@H]1[C@@]3(C)CC[C@H](OC(=O)CCC(=O)O)C(C)(C)[C@@H]3CC[C@]12C
inactive: T-47D breast 25.7% [100 µM] | BT-549 breast 25.5% [100 µM] | SW-620 colon 12.1% [100 µM] | MCF7 breast 15.8% [100 µM] | HCC-2998 colon 20.5% [100 µM]
active: MDA-MB-435 melanoma 6.66% [100 µM] | HCT-116 colon 9.66% [100 µM] | KM12 colon -19% [100 µM]

Cc1cccc([N+](=O)[O-])c1I
inactive: T-47D breast 104% | BT-549 breast 110% | MDA-MB-435 melanoma 103% | SW-620 colon 108% | MCF7 breast 114% | HCT-116 colon 112% | HCC-2998 colon 101% | KM12 colon 112%

CC1(C)C(=NO)C(C)(C)C1=NO
inactive: T-47D breast 121% | BT-549 breast 116% | MDA-MB-435 melanoma 92.2% | SW-620 colon 100% | MCF7 breast 106% | HCT-116 colon 103% | HCC-2998 colon 98% | KM12 colon 118%

CCN(CC)CCCNCc1cc(-c2ccccc2)nc2ccccc12
inactive: T-47D breast 53.4% | BT-549 breast 75.9% | MDA-MB-435 melanoma 53.3% | SW-620 colon 24.2% | MCF7 breast 35.7% | HCC-2998 colon 101% | KM12 colon 82.6%
active: HCT-116 colon 7.25%

Cc1ccc(Cn2c(O)c(N=NC(=O)c3ccc(S(N)(=O)=O)cc3)c3ccccc32)cc1
inactive: T-47D breast 83.7% | BT-549 breast 102% | MDA-MB-435 melanoma 102% | SW-620 colon 100% | MCF7 breast 95% | HCT-116 colon 102% | HCC-2998 colon 114% | KM12 colon 106%

C[C@H]1[C@H](C)CC[C@]2(C(=O)O)CC[C@]3(C)C(=CC[C@@H]4[C@@]5(C)C/C(=C/c6cccnc6)[C@H](O)C(C)(C)[C@@H]5CC[C@]43C)[C@H]12
inactive: T-47D breast 15.2% [100 µM] | SW-620 colon 14.9% [100 µM]
active: BT-549 breast -7.55% [100 µM] | MDA-MB-435 melanoma 7.2% [100 µM] | MCF7 breast 3.47% [100 µM] | HCT-116 colon -24.6% [100 µM] | HCC-2998 colon -8.19% [100 µM] | KM12 colon -37.1% [100 µM]

Cc1nc(Cl)cc(N(c2cc(Cl)nc(C)n2)c2ncc(C(=O)Nc3c(C)cccc3Cl)s2)n1
inactive: T-47D breast 23.5% | BT-549 breast 93.3% | MDA-MB-435 melanoma 71.8% | SW-620 colon 96.6% | MCF7 breast 53.3% | HCT-116 colon 19.1% | HCC-2998 colon 80.7% | KM12 colon 79.7%

C=C(C)[C@@H]1CC[C@]2(C)[C@H](C(=O)C=C3[C@@H]4C[C@](C)(C(=O)N5CCN(C)CC5)CC[C@]4(C)CC[C@]32C)[C@@]1(C)CCC#N
active: T-47D breast -40.5% [100 µM] | BT-549 breast -73.3% [100 µM] | MDA-MB-435 melanoma -81% [100 µM] | SW-620 colon -80% [100 µM] | MCF7 breast -71.1% [100 µM] | HCT-116 colon -70.7% [100 µM] | HCC-2998 colon -94% [100 µM] | KM12 colon -80.2% [100 µM]

O=C1CC(C(F)(F)F)Cc2nc3ccc(Br)cc3cc21 (configuration not stated)
inactive: T-47D breast 62.9% | BT-549 breast 96.3% | MDA-MB-435 melanoma 94.4% | SW-620 colon 92.4% | MCF7 breast 74.3% | HCT-116 colon 73.9% | HCC-2998 colon 109% | KM12 colon 64.4%

CC(C)=CC/C=C(/C)[C@H]1CC[C@]2(C)[C@@H]1CC[C@@H]1[C@@]3(C)CCC(=O)NC(C)(C)[C@@H]3CC[C@]12C
active: T-47D breast -3.77% [100 µM] | BT-549 breast -0.884% [100 µM] | MDA-MB-435 melanoma -4.47% [100 µM] | SW-620 colon -58.8% [100 µM] | MCF7 breast 8.52% [100 µM] | HCT-116 colon -37.4% [100 µM] | HCC-2998 colon 5.26% [100 µM] | KM12 colon -56% [100 µM]

Nc1cccc2c1C(=O)c1cccc(NC(=O)c3ccccc3)c1C2=O
active: MDA-MB-435 melanoma -56.4% | SW-620 colon 7.88% | HCC-2998 colon -10.5%
inactive: T-47D breast 45.6% | BT-549 breast 24.9% | MCF7 breast 13.7% | HCT-116 colon 19.9% | KM12 colon 32.5%

O=C(NCc1ccccc1)C(Cl)Cl
inactive: T-47D breast 102% | BT-549 breast 122% | MDA-MB-435 melanoma 103% | SW-620 colon 107% | MCF7 breast 90.1% | HCT-116 colon 108% | HCC-2998 colon 107% | KM12 colon 101%

CC(C)[C@H]1CCC2=C3CC[C@]45OC(=O)[C@@]6(CCC(C)(C)C[C@H]64)CC[C@@]5(C)[C@]3(C)CC[C@@]21C
inactive: T-47D breast 53.9% [100 µM] | BT-549 breast 82.1% [100 µM] | MDA-MB-435 melanoma 78.5% [100 µM] | SW-620 colon 78.7% [100 µM] | MCF7 breast 61.2% [100 µM] | HCT-116 colon 51.6% [100 µM] | HCC-2998 colon 97.9% [100 µM] | KM12 colon 76% [100 µM]

CC(C)[N+](C)(C)CC(O)COc1cccc2ccccc12 (configuration not stated)
inactive: T-47D breast 102% | BT-549 breast 112% | MDA-MB-435 melanoma 118% | SW-620 colon 99.7% | MCF7 breast 102% | HCT-116 colon 113% | HCC-2998 colon 101% | KM12 colon 96.1%

C=C(C)[C@@H]1CC[C@]2(C(=O)NCCCN)CC[C@]3(C)[C@H](CC[C@@H]4[C@@]5(C)CC[C@H](O)C(C)(C)[C@@H]5CC[C@]43C)[C@@H]12
active: T-47D breast -12.8% [100 µM] | BT-549 breast -2.14% [100 µM] | MDA-MB-435 melanoma -32.4% [100 µM] | SW-620 colon -36.2% [100 µM] | MCF7 breast -8.46% [100 µM] | HCT-116 colon 1.97% [100 µM] | HCC-2998 colon -23.4% [100 µM] | KM12 colon -25.3% [100 µM]

CCCCOC(=O)c1cccc([N+](=O)[O-])c1
inactive: T-47D breast 110% | BT-549 breast 104% | MDA-MB-435 melanoma 103% | SW-620 colon 103% | MCF7 breast 115% | HCT-116 colon 113% | HCC-2998 colon 98.5% | KM12 colon 108%

CC(=O)Nc1ccc2nc3ccc(NC(C)=O)cc3[n+](-c3ccccc3)c2c1
inactive: T-47D breast 93.4% | BT-549 breast 101% | MDA-MB-435 melanoma 123% | SW-620 colon 116% | MCF7 breast 73.1% | HCT-116 colon 95.6% | HCC-2998 colon 108% | KM12 colon 116%

CCCCCN(CCCCC)CCCCCCCCN1CCCc2ccccc21
inactive: T-47D breast 108% | BT-549 breast 88.6% | MDA-MB-435 melanoma 87.9% | SW-620 colon 82.8% | MCF7 breast 101% | HCT-116 colon 64.8% | HCC-2998 colon 74.8% | KM12 colon 73.4%

C[n+]1c(-c2ccccc2)c2cc(N)ccc2c2ccccc21
inactive: T-47D breast 11.9% | MDA-MB-435 melanoma 31.5% | SW-620 colon 40.5% | MCF7 breast 13% | HCT-116 colon 30.4% | HCC-2998 colon 40.5% | KM12 colon 19.1%
active: BT-549 breast 0.585%

O=c1[nH]c(CN2CCN(c3cccc(Cl)c3)CC2)nc2cc(Cl)ccc12
inactive: T-47D breast 75.9% | BT-549 breast 110% | MDA-MB-435 melanoma 103% | SW-620 colon 99.2% | MCF7 breast 86.2% | HCT-116 colon 92.4% | HCC-2998 colon 96.2% | KM12 colon 99%
